Compounds with a hit are over-represented: about 2.3% of the library has one in this group of screens.
AMA1 RON2 block: AMA1-RON2 (P. falciparum) interaction inhibition; AlphaScreen AMA1-biotinylated RON2 peptide binding; AID 720542; 360,000 compounds, 0.2% hits; Potency, µM (doses to about 58.2 µM), hits mostly inhibitors; note: nearly all actives have a fitted effect of over 45% in size
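AMA1 (3D7) with his tag at 25 nM final met compounds first, then biotinylated RON2 peptide at 25 nM; detection used donor plus acceptor beads, 10 µg/mL apiece, read by AlphaScreen after 30 min at room temperature.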
LASV entry inh: Lassa virus entry inhibition; Potency, µM (doses to about 37.9 µM), hits mostly inhibitors; 300,000 compounds, 1.2% hits; Lassa virus pseudotype entry inhibition, cell reporter; calls by dose curve; tested in HEK293 cells; note: nearly all actives have a fitted effect of over 50% in size
AmpC detergent: inhibitors of E. coli AmpC beta-lactamase with detergent; P00811; AmpC hydrolysis of nitrocefin, absorbance 480 nm, 0.01% Triton; Potency, µM (highest dose often 114 µM), actives largely listed as inhibitors; 370,000 compounds, 0.041% hits; note: nearly all actives have a fitted effect of over 25% in size
Target sequence (P00811 whole entry, looked up): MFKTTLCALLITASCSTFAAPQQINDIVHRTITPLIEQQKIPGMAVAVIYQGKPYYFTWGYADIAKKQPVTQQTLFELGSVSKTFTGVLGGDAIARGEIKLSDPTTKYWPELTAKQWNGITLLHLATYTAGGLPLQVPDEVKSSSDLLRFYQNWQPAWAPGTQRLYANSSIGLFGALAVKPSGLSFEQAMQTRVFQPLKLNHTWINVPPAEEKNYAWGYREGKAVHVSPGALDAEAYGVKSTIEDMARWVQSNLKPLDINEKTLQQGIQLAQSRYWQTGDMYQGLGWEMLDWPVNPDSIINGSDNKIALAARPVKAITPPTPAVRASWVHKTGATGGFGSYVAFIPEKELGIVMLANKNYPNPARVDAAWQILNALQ
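AmpC (5.3 nM in the dispensed reagent) in 20 mM phosphate pH 7.0 with 0.01% (detergent screen) or 0.0001% Triton X-100 was preincubated with compounds for 15 min at room temperature. Nitrocefin was then added from an 800 uM solution, and hydrolysis was followed at 480 nm.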
MARV entry inh: blocks Marburg virus binding to or entry into cells | 300,000 compounds, 1.8% hits | Potency, µM (titrated, usually from 37.8 µM), usual class: inhibitors | Marburg virus pseudotyped entry inhibition, cell reporter | AID 540276; calls by dose curve; tested in HEK293 cells
AmpC inh no detg: blocks E. coli AmpC beta-lactamase in detergent-free assay; P00811; AmpC nitrocefin hydrolysis, absorbance 480 nm, 0.0001% Triton; Potency, µM (series often up to 57.1 µM), hits mostly inhibitors; 330,000 compounds, 0.52% hits; AID 485341; note: nearly all actives have a fitted effect of over 20% in size
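20 mM phosphate pH 7.0 + 0.01% (detergent screen) or 0.0001% Triton X-100; 5.3 nM AmpC reagent; cpd preinc 15 min RT; nitrocefin (800 uM stock) to start; A480 q20 s × 4 min; Activity was normalised to no-enzyme and no-compound control wells.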
Each line names hits and unclear results; the compound was inactive in the other large screens. Unless noted, calls come from the whole dose curve; as a rule, active = well fitted curve in the direction sought with a large enough effect; inconclusive = small, poorly fitted or top-dose-only effect, or another doubt; inactive = no such curve, though single readings can be large; an effect the other way counts as inactive or inconclusive.

Cc1ccc(NC(=S)NC(=O)c2ccc(F)cc2)cc1S(=O)(=O)Nc1ccccc1Cl	LASV entry inh inconclusive, MARV entry inh 1.1µM
COc1ccc(COCC(O)CN2CCC(CN3C(=O)c4cccc5cccc(c45)C3=O)CC2)cc1OC (configuration not stated)	LASV entry inh inconclusive, MARV entry inh 9.2µM
Cc1ccc(SCC(=O)n2nc(C)cc2C)cc1	MARV entry inh inconclusive
COc1ccc(COC(=O)NN=C2C[C@@H](O)[C@@H](O)[C@@H]3[C@H]4C(=O)N(Cc5ccccc5)C(=O)[C@@H]4CC[C@@H]23)cc1	LASV entry inh 4.4µM (no result: AMA1 RON2 block, AmpC detergent, AmpC inh no detg)
CCN1C/C(=C\c2cccc([N+](=O)[O-])c2)C(=O)/C(=C/c2cccc([N+](=O)[O-])c2)C1	LASV entry inh 2.51µM, MARV entry inh inconclusive
CCOC(=O)[C@@H](C)c1nc2ccccc2[nH]c1=O	none (no result: AMA1 RON2 block, LASV entry inh, AmpC detergent, AmpC inh no detg)
COCc1[nH]nc2c1[C@@H](c1cccc(OC)c1)C(C#N)=C(N)O2	none (no result: AMA1 RON2 block, LASV entry inh, AmpC detergent, AmpC inh no detg)
COc1ccc(N2CCN(C(c3ccccc3)c3sc4nc(-c5ccco5)nn4c3O)CC2)cc1 (configuration not stated)	none (no result: AMA1 RON2 block, MARV entry inh, AmpC inh no detg)
Cc1cc(N/N=C/c2cccc(F)c2)nc(NCc2ccccc2)n1	LASV entry inh inconclusive, MARV entry inh 15.8µM, AmpC inh no detg inconclusive
Fc1ccc(Nc2nc3nonc3nc2Nc2cccc(C(F)(F)F)c2)cc1	LASV entry inh inconclusive, MARV entry inh 2.2µM (no result: AMA1 RON2 block, AmpC inh no detg)
Fc1ccc(Nc2nccc(-c3c(-c4ccc(C(F)(F)F)cc4)nn4ncccc34)n2)cc1F	none (no result: AMA1 RON2 block, AmpC detergent, MARV entry inh, AmpC inh no detg)
COc1ccc(Nc2c3c(nc4ccccc24)CCCC3)cc1OC	MARV entry inh 8.9µM
CC(C)c1ccc(CNCc2ccccc2)cc1	MARV entry inh 18.3µM
CCCCn1c(/N=C/c2ccccc2NS(=O)(=O)c2ccc(C)cc2)nc2ccccc21	LASV entry inh inconclusive, MARV entry inh inconclusive
Oc1c(C(Nc2cccc(C(F)(F)F)c2)c2ccncc2)ccc2cccnc12 (configuration not stated)	LASV entry inh inconclusive, MARV entry inh inconclusive
CC(=O)C1=C(O)C(=O)N(c2cccc(C(=O)O)c2)[C@@H]1c1ccc(F)cc1	none (no result: AMA1 RON2 block, LASV entry inh, AmpC detergent, AmpC inh no detg)
CCN1C(=O)[C@@H]2[C@H]3[C@H](O)[C@H](O)CC(=NO[C@H](C)c4cn([C@@H]5COC[C@@H]5O)nn4)[C@@H]3CC[C@H]2C1=O	none (no result: AMA1 RON2 block, LASV entry inh, AmpC detergent, AmpC inh no detg)
Cc1ccc(-c2nc(CS(=O)(=O)CC(=O)N3CCc4ccccc4C3)c(C)o2)cc1	AmpC detergent inconclusive, AmpC inh no detg 39.8µM (no result: LASV entry inh)
Cc1ccc(NC(=O)CSc2n[nH]c(-c3ccccn3)n2)cc1	LASV entry inh inconclusive, MARV entry inh 4.47µM
O=C(Oc1ccccc1)c1cc(O)c(O)c(O)c1	AMA1 RON2 block 40µM (no result: LASV entry inh, AmpC detergent, MARV entry inh, AmpC inh no detg)
CNS(=O)(=O)c1cc(-c2nnc(Nc3cc(C)ccc3C)c3ccccc23)ccc1C	LASV entry inh inconclusive (no result: AMA1 RON2 block, MARV entry inh, AmpC inh no detg)
O=C(NC(Nc1nc2ccc([N+](=O)[O-])cc2s1)(C(F)(F)F)C(F)(F)F)c1ccccc1Cl	LASV entry inh 1.6µM, MARV entry inh inconclusive
Cc1cccc(NC(=O)C2CCN(S(=O)(=O)c3ccc(F)cc3)CC2)c1C	MARV entry inh inconclusive (no result: AMA1 RON2 block, AmpC inh no detg)
COc1ccc(Nc2ncnc3scc(-c4ccc(OC)cc4)c23)cc1	LASV entry inh inconclusive, MARV entry inh 7.3µM
O=C(N/N=C/c1cccc2ccccc12)c1cc2ccccc2o1	none (no result: LASV entry inh, MARV entry inh)
CC1CCCN(c2ccc(C(=O)NCc3cccs3)cn2)C1 (configuration not stated)	LASV entry inh 10µM
COC(=O)c1sccc1S(=O)(=O)N1CCN(c2cccc(C)c2)C(C)C1 (configuration not stated)	LASV entry inh inconclusive (no result: AMA1 RON2 block, MARV entry inh, AmpC inh no detg)
O=C(NCc1ccccc1F)c1ccc2c(c1)OCO2	AmpC detergent inconclusive
CC(C)c1ccc(CNC(=O)CCc2ccccc2)cc1	none (no result: LASV entry inh, MARV entry inh)
Cn1cnc2c(=O)oc3ccc(S(=O)(=O)N4CCN(c5cccc(C(F)(F)F)c5)CC4)cc3c21	LASV entry inh inconclusive (no result: AMA1 RON2 block, MARV entry inh, AmpC inh no detg)
CC(C)CC(=O)NCC(c1ccc2c(c1)OCO2)N1CCN(c2ccccc2F)CC1 (configuration not stated)	none (no result: AMA1 RON2 block, MARV entry inh, AmpC inh no detg)
c1coc(-c2ncc[nH]2)c1	AMA1 RON2 block 28µM
CCN1CCN(c2cc(C)c3cc(NC(=O)/C=C/c4cccc(Cl)c4)ccc3n2)CC1	MARV entry inh 5.6µM (no result: AMA1 RON2 block, AmpC inh no detg)
COc1ccc(/C=C2/C(=O)N(c3nc4ccccc4s3)N=C2CSc2ccc(Cl)cc2)cc1	MARV entry inh inconclusive, AmpC inh no detg 15.8µM
N/C(=N\OC(=O)c1cc(Cl)ccc1Cl)c1ccccn1	LASV entry inh 6.5µM, AmpC detergent inconclusive, MARV entry inh 4.1µM
COC(=O)c1ccc(OC)c(CSc2nnc(COc3ccc(OC)cc3)o2)c1	LASV entry inh inconclusive, MARV entry inh inconclusive
CN1/C(=C\C=C2/SC(=S)N(CC(=O)O)C2=O)C(C)(C)c2ccccc21	AMA1 RON2 block 20µM

Source: PubChem BioAssay (National Center for Advancing Translational Sciences (NCATS))
